L3MBTL1 inh: L3MBTL1 (human) inhibition. Q9Y468. AlphaScreen L3MBTL1–H3K9me1 peptide binding. Potency, µM (titrated, usually from 57.1 µM), inactives show top-dose activity, negative = inhibition, usual class: inhibitors. 230,000 tested, 0.66% active. AID 485360; note: % is set by controls: 0 for no effect and ±100 for the full control effect; nearly all actives have a fitted effect of over 60% in size
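L3MBTL1 50 nM + b-AHA-H3(1-15)K9me1 75 nM, 30 min RT; compound added, 30 min RT; streptavidin donor/Ni-chelate acceptor beads 10 ug/mL each final, 30 min RT dark; AlphaScreen read.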
JMJD2A Tudor inh: blocks the human JMJD2A Tudor domain. Potency, µM (doses to about 114 µM), inactives show at the top dose activity change, negative = inhibition, hits mostly inhibitors. AlphaScreen JMJD2A-Tudor / H3K4me3 peptide binding. 390,000 tested, 4.4% active; note: % is set by controls: 0 for no effect and ±100 for the full control effect; nearly all actives have a fitted effect of over 50% in size
BAZ2B inh: BAZ2B (human) inhibition | AlphaScreen BAZ2B-H3K14Ac peptide displacement | 360,000 tested, 4.4% active | Potency, µM (titrated, usually from 114 µM), for inactives: at the top dose activity change, negative = inhibition, usual class: inhibitors | Q9UIF8 | AID 504333; note: % is set by controls: 0 for no effect and ±100 for the full control effect; nearly all actives have a fitted effect of over 60% in size
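Complex of BAZ2B and biotin-H3K14Ac (50 nM apiece) forms over 30 min at RT, then faces library compounds up to 110 uM for another 30 min; AlphaScreen beads added, 20 min dark incubation, luminescence read.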
HP1b chromo inh: HP1-beta chromodomain-methylated histone interaction inhibition | P83916 | AlphaScreen HP1-beta / biotin-H3K9me3 peptide binding | Potency, µM (series often up to 114 µM), for inactives: at the highest dose activity change, negative = inhibition, usual class: inhibitors | 390,000 tested, 0.56% active | AID 540317; note: nearly all actives have a fitted effect of over 70% in size
Target sequence (P83916 whole entry, looked up): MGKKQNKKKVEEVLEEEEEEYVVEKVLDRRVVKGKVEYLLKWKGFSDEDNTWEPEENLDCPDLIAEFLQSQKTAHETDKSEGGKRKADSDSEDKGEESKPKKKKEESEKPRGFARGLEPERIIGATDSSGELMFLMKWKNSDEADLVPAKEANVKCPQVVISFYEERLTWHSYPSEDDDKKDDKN
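AlphaScreen: HP1-beta (50 nM) preformed 30 min with biotin-H3(1-18)K9me3 peptide (50 nM) in PBS pH 7.4, 0.01% Tween-20. Compound added for 30 min at RT, then streptavidin donor/nickel chelate acceptor beads (10 ug/mL) for 30 min.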
G9a inh: inhibitors of human histone lysine methyltransferase G9a; Q96KQ7; G9a H3K9 monomethylation, AlphaScreen, 2 h; Potency, µM (top dose mostly 102 µM), without a hit: top-dose activity, negative = inhibition, actives largely listed as inhibitors; 350,000 tested, 8.8% active; AID 504332; note: % is set by controls: 0 for no effect and ±100 for the full control effect; nearly all actives have a fitted effect of over 75% in size
Target sequence (Q96KQ7 913-1193 limits assumed): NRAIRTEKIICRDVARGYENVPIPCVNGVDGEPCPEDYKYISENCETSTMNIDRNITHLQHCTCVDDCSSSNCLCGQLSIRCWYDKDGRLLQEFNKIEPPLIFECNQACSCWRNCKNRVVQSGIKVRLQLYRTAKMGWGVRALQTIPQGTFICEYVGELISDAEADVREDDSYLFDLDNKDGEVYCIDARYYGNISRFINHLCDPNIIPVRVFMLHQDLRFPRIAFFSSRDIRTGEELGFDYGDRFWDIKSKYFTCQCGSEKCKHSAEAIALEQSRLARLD
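Chemiluminescent proximity detection of H3K9 monomethylation, read after 10 min bead incubation in the dark. Reaction: 20 nM G9a, 500 nM biotin-H3K9 peptide, 20 uM SAM cofactor, 2 h, room temperature, following 15 min enzyme-compound preincubation.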
The depositor's hits bear a star; [ ] = another dose, or the depositor's remark. Only some compounds are listed: those with a hit (about 11% of all), similar ones and a draw of the others. Calls come from the whole dose curve; as a rule, active = well fitted inhibition curve with a large enough effect; inconclusive = small, poorly fitted or top-dose-only effect; inactive = no such curve, though single readings can be large or run the other way. Potency is the fitted concentration of half-maximal effect.

`COc1ccc(C(C)=O)cc1COC(=O)c1cccnc1Cl` gave JMJD2A Tudor inh -4%, BAZ2B inh -19%, HP1b chromo inh -2% and G9a inh -7%.
Screening COc1ccc(/C=N\NC(=O)c2ccc(F)cc2)cc1COc1ccccc1C(N)=O returned JMJD2A Tudor inh -10%, BAZ2B inh -23%, HP1b chromo inh 35% and G9a inh 35µM*.
For CC(C)(C)n1nnnc1C(c1cccnc1)N1CCOCC1 (centres undefined) the results were L3MBTL1 inh -5%, JMJD2A Tudor inh -16%, BAZ2B inh -12%, HP1b chromo inh 45% and G9a inh -3%.
For Cc1ccc2c(CC(=O)O)coc2c1 the results were JMJD2A Tudor inh -11%, BAZ2B inh -33%, HP1b chromo inh 15% and G9a inh -37%[12.7 µM].
For C/C(=N\Nc1nc2ccccc2[nH]1)c1ccc2c(c1)OCO2 the results were JMJD2A Tudor inh 40µM*, BAZ2B inh inconclusive, HP1b chromo inh inconclusive and G9a inh inconclusive.
Cc1ccc(NC(=O)c2cccc(C(=O)Nc3ccc(C)c(C)c3)n2)cc1C was read as JMJD2A Tudor inh 22µM*, BAZ2B inh 2%, HP1b chromo inh -6% and G9a inh 67%.
Screening CCc1ccc(NC(=O)C2CCN(S(=O)(=O)c3ccc4[nH]c5c(c4c3)CCCCC5)CC2)cc1 returned JMJD2A Tudor inh inconclusive, BAZ2B inh -15%, HP1b chromo inh 27% and G9a inh inconclusive.
Screening Oc1ccc(Cl)cc1-c1cc(-c2ccco2)[nH]n1 returned L3MBTL1 inh -20%, JMJD2A Tudor inh -36%[11.4 µM], BAZ2B inh 40µM*, HP1b chromo inh 7.9µM* and G9a inh inconclusive.
CCOc1ccc(S(=O)(=O)Nc2ccc3c(c2)N(C(C)=O)CCC3)cc1 was read as JMJD2A Tudor inh 5%, BAZ2B inh -17%, HP1b chromo inh 22% and G9a inh 0%[12.7 µM].
`CCNc1ncc2nc(-c3ccc(F)cc3)c(=O)n(C)c2n1` gave G9a inh -11%[0.501 µM].
CC(=O)N1CCc2cc(Br)cc(S(=O)(=O)N3CCC(C)CC3)c21 was read as JMJD2A Tudor inh -8%, BAZ2B inh -1%, HP1b chromo inh 39% and G9a inh -28%[59 µM].
N#Cc1c(N)sc(=S)c2c1CCCCC2 was read as L3MBTL1 inh inconclusive, JMJD2A Tudor inh 45µM*, BAZ2B inh 50µM*, HP1b chromo inh -49% and G9a inh 4.5µM*.
For N#Cc1c(-c2ccco2)cc(C2CC2)nc1N the results were L3MBTL1 inh 5%, JMJD2A Tudor inh -1%, BAZ2B inh -2%, HP1b chromo inh 30% and G9a inh 14µM*.
`COc1ccc(-c2nc(CN3CCN(Cc4ccccc4)CC3)c(C)o2)cc1` gave L3MBTL1 inh -7%, JMJD2A Tudor inh -33%, BAZ2B inh inconclusive and HP1b chromo inh 1%.
Screening C[C@@H](NC(=O)/C(C#N)=C/c1ccc(O)c(O)c1)c1ccccc1 returned L3MBTL1 inh -27%, JMJD2A Tudor inh 40µM*, BAZ2B inh 35µM*, HP1b chromo inh inconclusive and G9a inh 2.8µM*.
CCSc1nc2c([nH]c3ccccc32)c(=O)n1-c1ccc(OC)cc1 was read as JMJD2A Tudor inh -4%, BAZ2B inh -2%, HP1b chromo inh 26%[57 µM] and G9a inh 7%[59 µM].
COCCCNCC(=O)c1c(N)n(Cc2ccccc2)c(=O)n(C)c1=O was read as L3MBTL1 inh 2%, JMJD2A Tudor inh 79µM*, BAZ2B inh inconclusive, HP1b chromo inh -16% and G9a inh inconclusive.
Screening COc1ccc(S(=O)(=O)N(C)C)cc1NC(=O)c1ccc(OCC(=O)N2CCOCC2)c(OC)c1 returned L3MBTL1 inh -4%, JMJD2A Tudor inh -23%, BAZ2B inh 10%, HP1b chromo inh 14% and G9a inh 50µM*.

Screens deposited in PubChem BioAssay by National Center for Advancing Translational Sciences (NCATS).
